Measured values from PubChem BioAssay AID488835 (Broad Institute, 2010).
Among all 1,400 compounds or so, about 140 (10%) were called active.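 The calls were made as follows: active = Half-maximal inhibitory dose from the fit at or below ten times the top valid tested dose; inconclusive = Invalid fit, or flat curve showing 30 to 70% inhibition; inactive = the rest.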 Only a sample is shown. Potency and affinity values are given separately.

Each compound was assayed against Lysine-specific demethylase 4C (Homo sapiens) (UniProt Q9H3R0) (assay: GASC-1 (JMJD2C) histone demethylase inhibitors, dose response, biochemical, DELFIA europium, cherry-picked samples (AID 488835;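 also: signal is the H3K9me2 demethylation product detected by a dimethyl-specific antibody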)). Conditions: GST-JMJD2C(1-420), H3K9me3 demethylation; series mostly up to 6 µM.
Sequence of Lysine-specific demethylase 4C (Homo sapiens) (Q9H3R0 1-420 limits assumed): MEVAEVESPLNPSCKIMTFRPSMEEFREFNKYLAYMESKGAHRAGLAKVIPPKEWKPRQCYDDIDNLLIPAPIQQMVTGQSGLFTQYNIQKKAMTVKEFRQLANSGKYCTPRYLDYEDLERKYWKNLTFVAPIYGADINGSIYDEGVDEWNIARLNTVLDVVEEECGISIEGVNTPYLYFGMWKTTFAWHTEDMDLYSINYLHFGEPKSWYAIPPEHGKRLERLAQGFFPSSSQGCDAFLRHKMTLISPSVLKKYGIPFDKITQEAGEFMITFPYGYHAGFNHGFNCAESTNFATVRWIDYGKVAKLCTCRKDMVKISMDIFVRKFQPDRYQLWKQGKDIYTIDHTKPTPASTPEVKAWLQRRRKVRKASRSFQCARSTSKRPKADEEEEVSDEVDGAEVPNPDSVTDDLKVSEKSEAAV

outcome, inactive:
O=C(Cn1c(=O)sc2ccccc21)NCc1ccco1
CS(=O)(=O)N(CCc1ccccc1)CC(=O)NCc1ccc(Cl)cc1
COc1ccccc1Nc1ncnc2ccccc12
Cc1ccc(NC(=O)CSc2cccc[n+]2[O-])c([N+](=O)[O-])c1
Cc1cc(C)cc(C(=O)N2CCC(C(N)=O)CC2)c1
O=C(/C=C/c1ccc2c(c1)OCO2)NCCS(=O)(=O)N1CCN(c2ccc(F)cc2)CC1
COc1ccc(NC(=O)O/N=C/c2ccccc2)cc1
O=C(N/N=C/c1ccccc1)c1c(O)c2ccccc2[nH]c1=O
CC(C)Cn1c(N)c(C(=O)COC(=O)c2c(O)c(Cl)cc(Cl)c2Cl)c(=O)n(C)c1=O
CC(=O)C[C@@H](O)CC(=O)[C@H]1OC(=O)CCCCCc2ccccc21
Cn1c(=N)n(CC(O)c2ccccc2)c2ccccc21 (stereo not given)
COc1cccc(NC(=O)COC(=O)c2ccc(S(=O)(=O)NCc3ccco3)cc2)c1
CSCCC(NS(=O)(=O)c1ccc(Cl)cc1)C(=O)O (stereo not given)
O=C(CSc1nc2ccccc2c(=O)n1Cc1ccc(C(=O)NC2CC2)cc1)NCc1ccco1
Cc1nnc(SCc2nc3ccccc3[nH]2)s1
CCCC(=O)Nc1nc2c(c(=O)[nH]1)CCCC2
COc1ccc(C(=O)N2CCC(C(=O)NCc3ccccn3)CC2)cc1
COc1ccc(N=Cc2cccc(C)c2O)cc1Cl
O=C(NC(=S)Nc1ccccn1)c1ccc([N+](=O)[O-])cc1
CN(C)c1ccc(C2Nc3ccccc3C(=O)N2CCN2CCNC2=O)cc1 (stereo not given)
COc1ccc(/C=C2\Sc3ccc(C(=O)N4CCCC4)cc3N(C)C2=O)cc1OC
Cc1ccc(NC(=O)CSc2nc3c(c(=O)[nH]2)CN(Cc2ccc(F)cc2)CC3)cc1C
O=c1cc(-c2ccc(O)c(O)c2)oc2c(C3O[C@H](CO)[C@@H](O)[C@H](O)[C@H]3O)c(O)cc(O)c12 (stereo not given in full)
CC(=O)c1ccc(O[C@@H]2O[C@H](CO)[C@@H](O)[C@H](O)[C@H]2O)cc1
CC(C)n1cnc2c(NCc3ccccc3)nc(NCc3ccccc3)nc21
Cn1nnc(NC(=O)CSc2ccc(Cl)cc2)n1
Cc1cccn2c(=O)c(/C=N/O)c(N3CCCC3)nc12
Cc1ccc(NC(=O)CSc2ncc(S(=O)(=O)c3ccccc3)c(=O)[nH]2)cc1C
Cc1cc(C)nc(NCc2ccc(Cl)cc2)n1
Cn1c(=O)[nH]c(=O)c2c1nc(N1CCOCC1)n2CCc1ccccc1
COc1ccc(NC(=O)N(C)C[C@H]2Oc3c(NC(=O)C4CC4)cccc3C(=O)N([C@H](C)CO)C[C@@H]2C)cc1
Cc1occc1-c1nnc(SCC(=O)c2cc3ccccc3oc2=O)o1
Cc1ccc(CCNC(=O)C23C[C@H]4C[C@@H](C2)CC(n2nnc(C)n2)(C4)C3)cc1
CCOC(=O)c1oc2ccccc2c1COC(=O)C(C)NC(=O)c1ccco1 (stereo not given)
COc1ccccc1-n1c(SCC(=O)N2CCCC2)nc2cccnc21
COc1cc(/C=N/N2CCN(c3ccccc3OC)CC2)ccc1O
CCCn1nnnc1SCC(=O)NCc1ccc(OC)cc1
CCOC(=O)c1[nH]c(CSc2nnnn2-c2ccccc2C)c(C(=O)OCC)c1C
CCN(C[C@H]1N[C@@](C)(C(=O)OC)[C@H]2C(=O)N(Cc3ccccc3)C(=O)[C@@H]12)C(=O)Nc1ccc(Cl)cc1
O=C(Cc1ccccc1)NNC(=O)c1cccs1
O=C(NC1(O)C(=O)c2ccccc2C1=O)c1c(Cl)cccc1Cl
CCC(C)[C@H](NC(=O)NCc1ccccc1Cl)C(=O)O (stereo not given in full)
CCC(=O)Nc1ccc(NC(=O)Cc2ccccc2)cn1
C#CCOCCOCCOCCNc1nc(N2CCN(C(=O)[C@H](CCC(=O)O)n3cc([C@@H](N)CCCCN)nn3)CC2)nc(N2CCN(C(=O)[C@H](CCC(=O)O)n3cc([C@@H](N)CCCCN)nn3)CC2)n1
Cc1sc2ncnc(OCC(=O)N3CCN(S(=O)(=O)c4ccc(Cl)cc4)CC3)c2c1C
Cc1onc(-c2c(F)cccc2Cl)c1C(=O)NC1CC1
COC(=O)c1ccc(-c2sc3nc(N4CCOCC4)c4c(c3c2N)CC(C)(C)OC4)o1
COc1cc(C(C(=O)NC2CCCCC2)N(Cc2cccs2)C(=O)Cc2c[nH]c3ccccc23)cc(OC)c1OC (stereo not given)
COc1ccc(C)cc1-n1nnnc1SC/C(O)=C(\C#N)c1nc2ccccc2[nH]1
CN1CCN(CC(=O)Nc2ccc(S(=O)(=O)N(C)C)cc2)CC1
CCOC(=O)c1cc2nc(Nc3ccc(OC)cc3)sc2s1
O=S(=O)(c1ccc2ccccc2c1)N(CC(O)COCc1ccco1)c1ccccc1 (stereo not given)
CCOc1cc(/C=C\c2[nH]c(=O)[nH]c(=O)c2[N+](=O)[O-])ccc1OC(C)CC (stereo not given)
O=C(NC1CC2CCC1C2)C1COc2ccccc2O1 (stereo not given)
O=C(CN1C(=O)c2ccccc2C1=O)NCC1COc2ccccc2O1 (stereo not given)
COc1ccc(NC(=O)c2cccc(N3C(=O)C4CC=C(C)CC4C3=O)c2)c(OC)c1 (stereo not given)
COc1ccc(C2/C(=C(/O)c3ccccc3)C(=O)C(=O)N2CCN2CCOCC2)c(OC)c1 (stereo not given)
CCC(=O)Nc1ccccc1Nc1cc(C#N)c(C#N)cc1[N+](=O)[O-]
O=[N+]([O-])c1ccccc1N/N=C\c1ccccc1Cl
COc1cccc(/C=N/NC(=O)CNC(=O)c2cccs2)c1O
Fc1cccc(/C=N/Nc2nc3ccccc3[nH]2)c1
O=C(O)CSc1nnc(COc2cccc3cccnc23)n1-c1cccc(C(F)(F)F)c1
CCCCN(C)C(=O)CCC(=O)NNc1nc2ccccc2c2nc(C)nn12
CCCCOC(=O)Cn1cnc2ccc(Br)cc2c1=O
CCc1ccc2oc(=O)cc(CN3CCOCC3)c2c1
